Compound activity (PubChem BioAssay)
Sampled rows, rich in hits. Any-hit rate of the full collection: about 12%.
JMJD2A Tudor inh – qHTS Assay for Inhibitors of JMJD2A-Tudor Domain; 390,000 compounds, 4.4% hits; Lysine-specific demethylase 4A (Homo sapiens), O75164; Potency, µM (highest dose often 114 µM), without a hit: at the highest dose activity change, negative = inhibition, hits mostly inhibitors; AID 504339, 2011; AlphaScreen JMJD2A-Tudor / H3K4me3 peptide binding; further: on the % scale 0 is the no-effect control and ±100 the full control effect; nearly all actives have a fitted effect of over 50% in size
HP1b binding inh – HTS for Inhibitors of HP1-beta Chromodomain Interactions with Methylated Histone Tails. Chromobox protein homolog 1 (Homo sapiens), P83916. AlphaScreen HP1-beta / biotin-H3K9me3 peptide binding. Potency, µM (titrated, usually from 114 µM), without a hit: at the highest dose activity change, negative = inhibition, usual class: inhibitors. 390,000 compounds, 0.56% hits; further: nearly all actives have a fitted effect of over 70% in size
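HP1-beta protein (50 nM final) preincubated 30 min at room temperature with biotinylated H3(1-18)K9me3 peptide (50 nM) in PBS pH 7.4, 0.01% Tween-20, then compound added for 30 min. AlphaScreen streptavidin donor/nickel chelate acceptor beads (10 ug/mL final), 30 min dark, luminescence read.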
L3MBTL1 block – qHTS Assay for the Inhibitors of L3MBTL1; Potency, µM (series often up to 57.1 µM), without a hit: at the highest dose activity, negative = inhibition, most hits filed as inhibitors; AlphaScreen L3MBTL1–H3K9me1 peptide binding; Lethal(3)malignant brain tumor-like protein 1 (Homo sapiens), Q9Y468; AID 485360, 2010; 230,000 compounds, 0.66% hits; further: on the % scale 0 is the no-effect control and ±100 the full control effect; nearly all actives have a fitted effect of over 60% in size
Target sequence (Q9Y468 whole entry, looked up): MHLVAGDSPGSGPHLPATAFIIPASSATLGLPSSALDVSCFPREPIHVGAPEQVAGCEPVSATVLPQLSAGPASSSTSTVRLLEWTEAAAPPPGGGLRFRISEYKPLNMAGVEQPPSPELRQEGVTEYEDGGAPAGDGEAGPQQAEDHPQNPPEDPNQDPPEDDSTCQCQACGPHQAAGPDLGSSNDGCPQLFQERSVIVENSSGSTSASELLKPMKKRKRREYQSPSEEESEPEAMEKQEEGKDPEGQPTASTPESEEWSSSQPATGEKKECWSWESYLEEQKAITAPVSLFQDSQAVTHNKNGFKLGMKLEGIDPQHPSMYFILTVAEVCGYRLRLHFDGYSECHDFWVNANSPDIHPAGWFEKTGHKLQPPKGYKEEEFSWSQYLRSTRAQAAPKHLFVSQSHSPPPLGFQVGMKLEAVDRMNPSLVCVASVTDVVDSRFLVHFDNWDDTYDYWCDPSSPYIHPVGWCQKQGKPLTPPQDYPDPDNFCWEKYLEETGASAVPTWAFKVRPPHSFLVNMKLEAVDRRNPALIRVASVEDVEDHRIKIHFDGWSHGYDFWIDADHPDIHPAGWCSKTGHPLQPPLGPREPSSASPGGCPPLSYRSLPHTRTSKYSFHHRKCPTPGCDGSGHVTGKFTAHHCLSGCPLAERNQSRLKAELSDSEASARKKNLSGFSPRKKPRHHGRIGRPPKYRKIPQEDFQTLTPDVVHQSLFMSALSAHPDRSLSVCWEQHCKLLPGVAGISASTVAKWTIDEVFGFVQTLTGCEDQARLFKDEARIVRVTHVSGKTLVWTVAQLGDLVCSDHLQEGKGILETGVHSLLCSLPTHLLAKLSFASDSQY
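L3MBTL1 (50 nM) pre-complexed 30 min with biotinylated H3(1-15)K9me1 peptide (75 nM), then compounds added for 30 min at room temperature; AlphaScreen streptavidin donor/nickel chelate acceptor beads (10 ug/mL final) read after 30 min dark incubation.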
Sfp PPTase inh – qHTS Assay for Inhibitors of Bacillus subtilis Sfp phosphopantetheinyl transferase (PPTase). Biochemical Sfp PPTase activity, qHTS. 310,000 compounds, 3.5% hits. 4'-phosphopantetheinyl transferase ffp (Bacillus subtilis), Q9F4F7. Potency, µM, for inactives: largest response in the series, negative = inhibition, most hits filed as inhibitors;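 further: the enzyme is Sfp with the accession as filed and its product quenches rhodamine fluorescence; 0% = enzyme reaction without inhibitor and -100% = no enzyme wells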
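Buffer: 50 mM Hepes-Na pH 7.6, 10 mM MgCl2, 0.01% Nonidet P-40, 0.01% BSA. Enzyme 15 nM, pre-exposed to compound 15 min; substrates then added and fluorescence change tracked over 30 min.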
BAZ2B inh – qHTS Assay for Inhibitors of BAZ2B. Bromodomain adjacent to zinc finger domain protein 2B (Homo sapiens), Q9UIF8. AlphaScreen BAZ2B-H3K14Ac peptide displacement. Potency, µM (top dose mostly 114 µM), without a hit: top-dose activity change, negative = inhibition, most hits filed as inhibitors. 360,000 compounds, 4.4% hits. AID 504333, 2011; further: on the % scale 0 is the no-effect control and ±100 the full control effect; nearly all actives have a fitted effect of over 60% in size
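Multi-concentration screen (max 110 uM) measuring displacement of acetylated histone H3 peptide from BAZ2B by AlphaScreen, using 50 nM protein, 50 nM peptide and 10 ug/mL streptavidin donor plus Ni-chelate acceptor beads.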
G9a block – qHTS Assay for Inhibitors of Histone Lysine Methyltransferase G9a | G9a H3K9 monomethylation, AlphaScreen, 2 h | Potency, µM (highest dose often 102 µM), for the others: at the highest dose activity, negative = inhibition, usual class: inhibitors | 350,000 compounds, 8.8% hits; further: on the % scale 0 is the no-effect control and ±100 the full control effect; nearly all actives have a fitted effect of over 75% in size
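Quantitative HTS format: methyltransferase activity on a biotin-tagged H3K9 peptide is measured by AlphaScreen, using a rabbit anti-monomethyl-H3K9 antibody with streptavidin donor and anti-IgG acceptor beads. Final levels are 20 nM enzyme, 500 nM peptide, 20 uM SAM; 2 h RT.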
The depositor's hits bear a star; ? = inconclusive; . = no result given; [ ] = dose if it differs, or a comment. The call rests on the fitted dose curve; in most records, active means well fitted curve in the direction sought with a large enough effect; inconclusive means small, poorly fitted or top-dose-only effect, or another doubt; inactive means no such curve, though single readings can be large; an effect the other way counts as inactive or inconclusive. Potency means the concentration at half of the fitted maximal effect.

SMILES | JMJD2A Tudor inh | HP1b binding inh | L3MBTL1 block | Sfp PPTase inh | BAZ2B inh | G9a block
NS(=O)(=O)c1cccc(NC(=O)c2cc(-c3cccs3)nc3ccccc23)c1 | -21% | 24% | -6% | 10% | -35% | 45µM*
C/C(=N\Nc1ccc(Cl)c(C(=O)O)c1)c1ccccn1 | 5%[11.4 µM] | 28% | -5% | 79µM* | -14% | .
CC(Sc1nnc(-c2ccc(Cl)cc2Cl)n1Cc1ccccc1)C(=O)Nc1nccs1 (stereo unspecified) | 79µM* | ? | -1% | 0% | -7% | -38%[59 µM]
CCN1CCN(c2ccc(S(=O)(=O)N3CCOCC3)cc2NC(=O)c2ccc(C(F)(F)F)cc2)CC1 | -16% | 10% | 0% | . | 11% | 0%[0.501 µM]
Cc1cc(C)cc(NC(=O)COCc2cc(-c3ccc4c(c3)OCO4)on2)c1 | 3% | 61% | . | . | 8% | 6%[59 µM]
O=C(Nc1cccc(NC(=O)c2nccc3ccccc23)c1)c1ccco1 | -30% | 1% | -14% | 1% | -22% | 45µM*
Cc1ccccc1CN1CCN(CC2CC3C=CC2C3)CC1 (stereo unspecified) | 5.6µM* | ? | . | 79µM* | 22µM* | 3.2µM*
Oc1ccc2ccccc2c1Br | -22% | 6% | 17% | 15% | 0% | ?
CCCC(c1nnnn1Cc1ccco1)N1CCN(C2CCCC2)CC1 (stereo unspecified) | ? | 2% | 5% | 5% | ? | 50µM*
Cc1nn(-c2ccc(C(=O)O)cc2)c(C)c1Cl | -3% | 47% | -7% | 15% | -22% | -33%
CCOC(=O)C1CCCN(C(=O)CSc2ccc(Br)cc2)C1 (stereo unspecified) | 14µM* | -12% | 9% | -1% | 15% | 34%
O=S(=O)(c1ccc2oc(=S)[nH]c2c1)N1CCCCC1 | -18% | 14% | 9% | 9% | -1% | 45µM*
N#Cc1ccccc1CSc1nnc2ccc3ccccc3n12 | -5% | 24% | . | . | -9% | -7%[59 µM]
COc1ccc(CN(C(=O)c2ccc(-c3ccccc3)[nH]2)C(C(=O)NCC2CCCO2)c2ccc(C)o2)cc1 (stereo unspecified) | ? | -18% | -17% | -3% | 45µM* | -11%[0.501 µM]
Cc1ccccc1CNC(=O)Cn1ccc2cc(S(=O)(=O)N3CCCCC3)ccc21 | -15% | 20% | . | . | -26% | -31%[59 µM]
O=C(NCCc1ccc(C(F)(F)F)cc1)C1CC(=O)N(Cc2ccccc2)C1 (stereo unspecified) | -1% | 50% | -3% | . | -3% | 7%[12.7 µM]
CCOC(=O)Nc1sc2c(c1C#N)CCCC2 | -3% | 29% | . | 1% | 9% | 17%[59 µM]
O=C(Nc1ncn[nH]1)c1ccccc1Br | -3% | 40% | 5% | 3% | -1% | -5%[59 µM]
CC(=Nc1ccc(O)cc1)c1sc2ccccc2c1O | -10% | 0% | -7% | -16% | -35% | 10µM*
Cc1ccc(-c2csc(NC(=O)c3cccc(N4C(=O)CCC4=O)c3)n2)o1 | 79µM* | -11% | 5% | 20µM* | -32% | 8.9µM*
COc1ccccc1Nc1nc(-c2cccc(N3C(=O)c4ccccc4C3=O)c2)cs1 | -13% | 17% | -4% | 0% | -3% | 25µM*
COC(=O)C1=C(C)OC(N)=C(C#N)C1c1cc2cc(C)ccc2nc1Cl (stereo unspecified) | -4% | 39% | 4% | 13% | -33% | 40µM*
COc1cccc(CNC(=O)N2CCN(S(=O)(=O)c3ccc(Cl)cc3)CC2)c1 | -13% | -23% | . | 2% | 3% | 17%
Cc1csc(=O)n1CCC(=O)OCC(=O)NCc1ccc(Cl)cc1Cl | -14% | 10% | -4% | . | -29% | ?
O=C1/C(=C\c2cccnc2)SC(=S)N1C1CCS(=O)(=O)C1 (stereo unspecified) | 1% | 20% | 7% | 79µM* | 6% | ?
O=C(N/N=C/c1ccncc1)c1cc([N+](=O)[O-])cc([N+](=O)[O-])c1O | 79µM* | 24% | -10% | 17% | ? | ?
